From PubChem BioAssay (EPA / NIEHS) come the findings set out here.

Inconclusive results are not listed. Activity calls are given as the source filed them. How the source made its calls, unless noted: active means hit-call score of the fitted dose curve at least 0.9, where 1 is the maximum; inconclusive means response in the unintended direction; inactive means score below 0.9.

Assay [1] in a line: ATG_TAL_CIS: Attagene CIS-FACTORIAL HepG2 Assay for human TAL Basal Promoter (AID 2282966; active means hit-call score of the fitted dose curve at least 0.9, where 1 is the maximum; inactive means score below 0.9;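 further: background control endpoint measuring basal TAL promoter reporter mRNA not a specific factor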). The following applies: HepG2 Attagene cis-factorial TAL promoter reporter; actives raise or lower the signal. In outline:
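Human hepatoma HepG2 cells, transfected with promoter-regulated reporter units, were treated 24 h. Reporter transcript levels, measured through RT-PCR and capillary electrophoresis, were fitted for gain or loss relative to DMSO.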

Assay [2] in a line: ATG_TGFb_CIS: Attagene CIS-FACTORIAL HepG2 Assay for human Transforming Growth Factor (TGF) (AID 2282967; active means hit-call score of the fitted dose curve at least 0.9, where 1 is the maximum; inactive means score below 0.9). The following applies: HepG2 Attagene CIS TGFb reporter, mRNA transcription; actives raise or lower the signal. In outline:
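Endogenous TGFB1-linked transcription factor activity read as reporter mRNA via RT-PCR and capillary electrophoresis, 24 h after dosing transiently transfected HepG2 cells. Gain or loss of signal fitted relative to DMSO.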

Assay [3] can be described thus: ATG_VDRE_CIS: Attagene CIS-FACTORIAL HepG2 Assay for human Vitamin D Receptor Element (VDRE) (AID 2282968; active means hit-call score of the fitted dose curve at least 0.9, where 1 is the maximum; inactive means score below 0.9). The settings on record: HepG2 VDRE cis-reporter transcription, actives raise or lower the signal. In outline:
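Steps: transfect HepG2 with multiple reporter transcription units; dose chemicals 24 h; isolate RNA; RT-PCR; label with 6-FAM primer extension; HpaI digest; capillary electrophoresis. Curves fitted both directions against DMSO.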

Assay [4] deals with Nuclear receptor subfamily 1 group I member 3 (Homo sapiens) (UniProt Q14994). Nature of the assay: ATG_CAR_TRANS: Attagene TRANS-FACTORIAL HepG2 Assay for human Constitutive Androstane Receptor (CAR) (AID 2282969).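 Further: activators raise reporter mRNA above DMSO so AC50 marks induction.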 The settings on record: HepG2 Attagene TRANS-FACTORIAL CAR reporter. In outline: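 Steps: transient transfection of HepG2 with multiple GAL4-UAS reporter units; 24 h compound incubation; RNA isolation, RT-PCR, 6-FAM primer extension, HpaI digest; capillary electrophoresis. Gain-of-signal relative to DMSO negative control.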
Chain of Nuclear receptor subfamily 1 group I member 3 (Homo sapiens) (Q14994 whole entry, looked up, the tested form may be a part): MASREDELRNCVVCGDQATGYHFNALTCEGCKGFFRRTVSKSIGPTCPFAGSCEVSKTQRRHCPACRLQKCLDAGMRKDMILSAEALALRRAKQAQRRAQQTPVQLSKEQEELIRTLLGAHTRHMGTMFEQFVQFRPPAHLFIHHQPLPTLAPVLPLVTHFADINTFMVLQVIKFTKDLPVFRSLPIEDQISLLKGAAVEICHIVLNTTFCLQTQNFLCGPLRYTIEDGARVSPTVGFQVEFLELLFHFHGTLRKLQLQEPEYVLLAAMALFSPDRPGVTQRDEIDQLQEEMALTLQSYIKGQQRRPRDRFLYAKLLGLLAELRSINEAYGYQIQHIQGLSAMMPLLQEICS

In assay [5] the target is Estrogen receptor (Homo sapiens) (UniProt P03372). Nature of the assay: ATG_ERa_TRANS: Attagene TRANS-FACTORIAL HepG2 Assay for human Estrogen Receptor alpha (ERa) (AID 2282970). The following applies: HepG2 Attagene TRANS ERa GAL4 reporter, mRNA. In outline: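 Signal derives from fluorescence of labelled reporter PCR fragments separated by capillary electrophoresis. HepG2 cells transiently carrying multiple GAL4-UAS reporter units were treated 24 hours, and induction above DMSO baseline was fitted as activity.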
Chain of Estrogen receptor (Homo sapiens) (P03372 whole entry, looked up, the tested form may be a part): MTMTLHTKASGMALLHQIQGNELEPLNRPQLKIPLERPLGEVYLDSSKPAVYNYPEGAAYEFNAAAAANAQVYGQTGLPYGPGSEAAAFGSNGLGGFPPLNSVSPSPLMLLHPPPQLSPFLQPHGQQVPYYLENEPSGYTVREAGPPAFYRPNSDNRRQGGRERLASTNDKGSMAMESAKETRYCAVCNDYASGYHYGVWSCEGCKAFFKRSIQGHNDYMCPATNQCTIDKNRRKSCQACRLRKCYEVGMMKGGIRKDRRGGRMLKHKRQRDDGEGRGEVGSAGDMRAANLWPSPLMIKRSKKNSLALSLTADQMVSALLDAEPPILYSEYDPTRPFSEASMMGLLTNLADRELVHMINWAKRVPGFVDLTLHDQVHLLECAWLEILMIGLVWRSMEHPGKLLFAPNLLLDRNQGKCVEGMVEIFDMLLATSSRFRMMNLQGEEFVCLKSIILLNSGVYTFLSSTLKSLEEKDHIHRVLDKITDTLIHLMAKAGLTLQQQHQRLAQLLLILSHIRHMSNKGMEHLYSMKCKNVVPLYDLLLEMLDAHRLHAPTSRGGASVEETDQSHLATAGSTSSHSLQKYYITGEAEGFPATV

In assay [6] the target is X-box-binding protein 1 (Homo sapiens) (UniProt P17861). Nature of the assay: ATG_Xbp1_CIS: Attagene CIS-FACTORIAL HepG2 Assay for human X-box Binding Protein 1 (XBP1) (AID 2282972; active means hit-call score of the fitted dose curve at least 0.9, where 1 is the maximum; inactive means score below 0.9). The following applies: HepG2 XBP1 cis-element reporter, Attagene multiplex; actives raise or lower the signal. In outline:
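Reporter transcripts were quantified by RT-PCR with fluorescent primer extension and capillary electrophoresis after 24 h chemical exposure. Cells: transiently transfected HepG2 carrying cis-regulated reporter constructs; data fitted bidirectionally relative to DMSO.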

The nature of assay [7]: ATG_GAL4_TRANS: Attagene TRANS-FACTORIAL HepG2 Assay for GAL4 (Internal Marker) (AID 2282976). The settings on record: HepG2 Attagene TRANS GAL4 internal marker reporter. In outline:
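Liver HepG2 line bearing multiplexed GAL4-UAS reporter constructs; 24 h chemical treatment. Transcripts were quantified as fluorescent fragments on capillary electrophoresis after RT-PCR and HpaI cut, with activity fitted upward from DMSO.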

For assay [8], the target named is Estrogen-related receptor gamma (Homo sapiens) (UniProt P62508). Nature of the assay: ATG_ERRg_TRANS: Attagene TRANS-FACTORIAL HepG2 Assay for human Estrogen-Related Receptor gamma (ERRg) (AID 2282977).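 Further: hits increase reporter signal over DMSO so potencies reflect activators.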 The following applies: HepG2 Attagene TRANS reporter, ERRg transactivation. In outline: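 Exogenous NR-Gal4 chimera activity measured as reporter transcript induction after 24 h in transiently transfected HepG2 cells. RNA reverse-transcribed, PCR-amplified, 6-FAM-labelled and resolved by capillary electrophoresis; increase over DMSO baseline.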
Chain of Estrogen-related receptor gamma (Homo sapiens) (P62508 whole entry, looked up, the tested form may be a part): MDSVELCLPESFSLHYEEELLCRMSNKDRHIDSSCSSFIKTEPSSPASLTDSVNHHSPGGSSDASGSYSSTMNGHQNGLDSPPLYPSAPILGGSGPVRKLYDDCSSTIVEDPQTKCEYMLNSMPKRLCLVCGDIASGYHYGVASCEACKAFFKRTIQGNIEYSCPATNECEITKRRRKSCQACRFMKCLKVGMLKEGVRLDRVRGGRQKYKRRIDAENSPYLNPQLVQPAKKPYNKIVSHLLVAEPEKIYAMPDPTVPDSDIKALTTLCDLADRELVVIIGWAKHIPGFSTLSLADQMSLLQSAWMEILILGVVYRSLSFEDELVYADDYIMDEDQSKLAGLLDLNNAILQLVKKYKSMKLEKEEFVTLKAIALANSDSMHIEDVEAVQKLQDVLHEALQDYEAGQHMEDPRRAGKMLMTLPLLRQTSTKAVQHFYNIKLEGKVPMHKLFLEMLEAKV

In assay [9] the target is Oxysterols receptor LXR-alpha (Homo sapiens) (UniProt Q13133). Nature of the assay: ATG_LXRa_TRANS: Attagene TRANS-FACTORIAL HepG2 Assay for human Liver X Receptor alpha (LXRa) (AID 2282980). The settings on record: HepG2 Attagene TRANS reporter, LXRa transactivation. In short, it runs like this:
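In this multiplexed TRANS system, compounds act on HepG2 cells carrying GAL4-UAS reporter units and a receptor-GAL4 fusion for 24 h. Induced reporter RNA is amplified, fluorescently labelled and sized by capillary electrophoresis, with DMSO as baseline.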

Assay [10] concerns the target Oxysterols receptor LXR-beta (Homo sapiens) (UniProt P55055). Nature of the assay: ATG_LXRb_TRANS: Attagene TRANS-FACTORIAL HepG2 Assay for human Liver X Receptor beta (LXRb) (AID 2282981). The settings on record: HepG2 Attagene TRANS GAL4-LXRb reporter, mRNA. In outline: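 Measures induction of a Gal4-driven reporter transcript in HepG2 cells expressing an exogenous LXRb-Gal4 fusion. Cells are exposed to compound for 24 h before RNA isolation and RT-PCR with capillary electrophoresis detection.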

Assay [11] in a line: ATG_M_06_TRANS: Attagene TRANS-FACTORIAL HepG2 Assay for M06 Transcription Factor (Internal Marker) (AID 2282983). The settings on record: HepG2 Attagene TRANS M06 internal marker reporter. In short, it runs like this: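 Multi-reporter-transfected HepG2, 24 h treatment; reporter transcripts quantified via RT-PCR, primer-extension labelling and CE. DMSO-normalized gain-of-signal fit.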

Assay [12] concerns the target Transcriptional activator Myb (Homo sapiens) (UniProt P10242). Nature of the assay: ATG_Myb_CIS: Attagene CIS-FACTORIAL HepG2 Assay for human Myeloblastosis (Myb) Proto-Oncogene Transcription Factor (AID 2282986; active means hit-call score of the fitted dose curve at least 0.9, where 1 is the maximum; inactive means score below 0.9). The following applies: HepG2 Attagene CIS-FACTORIAL Myb reporter transcription; actives raise or lower the signal. In outline:
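In this HepG2 transient-transfection format, cis-regulated reporter mRNA is quantified 24 h post-dosing by RT-PCR with capillary electrophoresis, fitted bidirectionally to DMSO baseline.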

Assay [13] is described as follows: ATG_M_19_TRANS: Attagene TRANS-FACTORIAL HepG2 Assay for M19 Transcription Factor (Internal Marker) (AID 2282974). The following applies: HepG2 Attagene TRANS-FACTORIAL M19 internal marker reporter. In short, it runs like this: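 Using RT-PCR and capillary electrophoresis, reporter mRNA from transiently transfected human HepG2 cells was quantified following 24 h exposure; activity was fitted in the positive direction against DMSO.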

Assay [14] addresses Bile acid receptor (Homo sapiens) (UniProt Q96RI1). Nature of the assay: ATG_FXR_TRANS: Attagene TRANS-FACTORIAL HepG2 Assay for Farnesoid X Receptor (FXR) (AID 2282979).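 Further: hits raise reporter mRNA above DMSO so AC50 marks FXR activation.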 The following applies: HepG2 Attagene TRANS FXR-GAL4 reporter transcription. In short, it runs like this:
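After 24 h chemical treatment of transfected HepG2 cells, GAL4-UAS reporter transcripts driven by an exogenous FXR-GAL4 fusion were measured by RT-PCR and capillary electrophoresis. Increases over DMSO were fitted.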

Assay [15] concerns the target Hepatocyte nuclear factor 4-alpha (Homo sapiens) (UniProt P41235). Nature of the assay: ATG_HNF4a_TRANS: Attagene TRANS-FACTORIAL HepG2 Assay for human Hepatocyte Nuclear Factor 4 alpha (HNF4a) (AID 2282982). The settings on record: HepG2 HNF4a transactivation reporter, mRNA readout. In short, it runs like this: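 In this trans-factorial format, a chimeric HNF4a-GAL4 fusion drives a GAL4-UAS reporter in transfected HepG2 liver cells. After 24 h treatment, reporter mRNA induction is measured by RT-PCR with capillary electrophoresis, relative to DMSO.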

Assay [16] is described as follows: ATG_M_32_TRANS: Attagene TRANS-FACTORIAL HepG2 Assay for M32 Transcription Factor (Internal Marker) (AID 2282984). The settings on record: HepG2 Attagene TRANS M32 internal marker reporter. In short, it runs like this: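 After 24 h dosing of transfected HepG2 cells, total RNA was reverse-transcribed, reporter sequences PCR-amplified, 6-FAM labelled by primer extension and HpaI-digested before capillary electrophoresis. Signal increase over DMSO was fitted.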

Assay [17] concerns the target Nuclear receptor subfamily 4 group A member 2 (Homo sapiens) (UniProt P43354). Nature of the assay: ATG_NURR1_TRANS: Attagene TRANS-FACTORIAL HepG2 Assay for human Nuclear Receptor Related Protein 1 (NURR1) (AID 2282985). The settings on record: HepG2 Attagene TRANS reporter, mRNA readout. In short, it runs like this:
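Chimeric NR-Gal4 fusion activity measured in HepG2 after 24 h treatment. Reporter transcripts detected by RT-PCR and capillary electrophoresis fluorescence; positive-direction curve fitting against DMSO.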

Assay [18] concerns the target Steroid hormone receptor ERR1 (Homo sapiens) (UniProt P11474). Nature of the assay: ATG_ERRa_TRANS: Attagene TRANS-FACTORIAL HepG2 Assay for human Estrogen-Related Receptor alpha (ERRa) (AID 2282971). The settings on record: HepG2 Attagene TRANS reporter, ERRa transactivation. In short, it runs like this:
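Signal gain relative to DMSO for an ERRa-Gal4 chimeric receptor, read as reporter mRNA by RT-PCR/capillary electrophoresis. Human HepG2 liver cells, transient multiplex reporter transfection, 24 h chemical exposure.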

Chain of Hepatocyte nuclear factor 4-alpha (Homo sapiens) (P41235 whole entry, looked up, the tested form may be a part): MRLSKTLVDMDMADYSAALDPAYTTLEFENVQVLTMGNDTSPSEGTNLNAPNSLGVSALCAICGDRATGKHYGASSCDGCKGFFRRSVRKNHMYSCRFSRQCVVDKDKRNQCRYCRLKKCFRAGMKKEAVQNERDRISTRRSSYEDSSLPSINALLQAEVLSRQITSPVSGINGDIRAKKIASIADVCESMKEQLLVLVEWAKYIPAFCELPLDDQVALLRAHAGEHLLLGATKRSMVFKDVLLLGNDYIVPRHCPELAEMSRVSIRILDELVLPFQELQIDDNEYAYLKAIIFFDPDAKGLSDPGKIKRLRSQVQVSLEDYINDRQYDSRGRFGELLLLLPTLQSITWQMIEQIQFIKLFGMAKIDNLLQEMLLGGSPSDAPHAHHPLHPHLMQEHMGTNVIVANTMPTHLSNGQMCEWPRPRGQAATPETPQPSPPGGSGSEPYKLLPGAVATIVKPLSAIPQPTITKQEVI
Chain of Oxysterols receptor LXR-beta (Homo sapiens) (P55055 whole entry, looked up, the tested form may be a part): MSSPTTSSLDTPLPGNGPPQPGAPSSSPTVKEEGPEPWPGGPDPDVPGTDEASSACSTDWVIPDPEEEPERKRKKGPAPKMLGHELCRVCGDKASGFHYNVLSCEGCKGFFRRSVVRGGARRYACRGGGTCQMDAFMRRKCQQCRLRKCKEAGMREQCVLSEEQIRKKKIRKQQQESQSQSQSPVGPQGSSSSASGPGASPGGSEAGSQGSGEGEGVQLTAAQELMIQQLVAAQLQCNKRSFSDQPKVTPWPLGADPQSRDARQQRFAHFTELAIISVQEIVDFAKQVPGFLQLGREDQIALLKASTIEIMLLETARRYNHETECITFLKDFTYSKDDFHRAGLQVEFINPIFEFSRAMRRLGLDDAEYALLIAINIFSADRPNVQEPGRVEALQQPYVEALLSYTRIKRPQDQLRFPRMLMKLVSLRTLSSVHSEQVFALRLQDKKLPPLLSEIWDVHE
Chain of Oxysterols receptor LXR-alpha (Homo sapiens) (Q13133 whole entry, looked up, the tested form may be a part): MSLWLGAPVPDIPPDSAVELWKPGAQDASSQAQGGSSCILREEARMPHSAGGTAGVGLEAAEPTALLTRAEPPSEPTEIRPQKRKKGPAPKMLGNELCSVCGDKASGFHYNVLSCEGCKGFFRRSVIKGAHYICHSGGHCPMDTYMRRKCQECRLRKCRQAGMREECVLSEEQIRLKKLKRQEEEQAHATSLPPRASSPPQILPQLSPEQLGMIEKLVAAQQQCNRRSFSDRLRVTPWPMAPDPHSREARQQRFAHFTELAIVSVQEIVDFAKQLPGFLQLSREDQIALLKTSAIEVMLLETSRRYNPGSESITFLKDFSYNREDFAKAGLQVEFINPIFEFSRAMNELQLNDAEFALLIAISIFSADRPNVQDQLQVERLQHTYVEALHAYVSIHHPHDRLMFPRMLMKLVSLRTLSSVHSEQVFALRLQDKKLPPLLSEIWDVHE
Chain of Transcriptional activator Myb (Homo sapiens) (P10242 whole entry, looked up): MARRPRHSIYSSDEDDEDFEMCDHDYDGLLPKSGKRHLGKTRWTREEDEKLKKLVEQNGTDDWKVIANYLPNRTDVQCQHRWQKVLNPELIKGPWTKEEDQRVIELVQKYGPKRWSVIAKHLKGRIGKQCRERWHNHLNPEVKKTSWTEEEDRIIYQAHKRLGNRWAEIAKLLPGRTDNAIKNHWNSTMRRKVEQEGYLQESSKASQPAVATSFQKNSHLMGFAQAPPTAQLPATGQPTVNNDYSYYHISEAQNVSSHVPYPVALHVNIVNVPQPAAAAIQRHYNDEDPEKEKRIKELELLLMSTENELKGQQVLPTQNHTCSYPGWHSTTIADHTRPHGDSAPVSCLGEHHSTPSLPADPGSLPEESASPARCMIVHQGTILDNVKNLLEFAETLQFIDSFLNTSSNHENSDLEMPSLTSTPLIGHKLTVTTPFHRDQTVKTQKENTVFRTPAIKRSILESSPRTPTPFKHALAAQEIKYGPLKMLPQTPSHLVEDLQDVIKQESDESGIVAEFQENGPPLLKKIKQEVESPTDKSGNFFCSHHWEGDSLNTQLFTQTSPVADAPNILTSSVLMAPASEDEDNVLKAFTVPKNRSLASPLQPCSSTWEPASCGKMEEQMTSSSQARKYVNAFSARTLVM
Chain of X-box-binding protein 1 (Homo sapiens) (P17861 whole entry, looked up): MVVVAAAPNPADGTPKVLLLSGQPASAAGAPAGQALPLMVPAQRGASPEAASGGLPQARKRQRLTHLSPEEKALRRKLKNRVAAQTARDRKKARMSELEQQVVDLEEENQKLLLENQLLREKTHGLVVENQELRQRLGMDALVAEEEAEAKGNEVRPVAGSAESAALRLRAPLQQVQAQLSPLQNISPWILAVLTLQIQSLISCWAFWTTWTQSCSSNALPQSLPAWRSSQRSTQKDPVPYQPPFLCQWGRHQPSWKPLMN
Chain of Nuclear receptor subfamily 4 group A member 2 (Homo sapiens) (P43354 whole entry, looked up, the tested form may be a part): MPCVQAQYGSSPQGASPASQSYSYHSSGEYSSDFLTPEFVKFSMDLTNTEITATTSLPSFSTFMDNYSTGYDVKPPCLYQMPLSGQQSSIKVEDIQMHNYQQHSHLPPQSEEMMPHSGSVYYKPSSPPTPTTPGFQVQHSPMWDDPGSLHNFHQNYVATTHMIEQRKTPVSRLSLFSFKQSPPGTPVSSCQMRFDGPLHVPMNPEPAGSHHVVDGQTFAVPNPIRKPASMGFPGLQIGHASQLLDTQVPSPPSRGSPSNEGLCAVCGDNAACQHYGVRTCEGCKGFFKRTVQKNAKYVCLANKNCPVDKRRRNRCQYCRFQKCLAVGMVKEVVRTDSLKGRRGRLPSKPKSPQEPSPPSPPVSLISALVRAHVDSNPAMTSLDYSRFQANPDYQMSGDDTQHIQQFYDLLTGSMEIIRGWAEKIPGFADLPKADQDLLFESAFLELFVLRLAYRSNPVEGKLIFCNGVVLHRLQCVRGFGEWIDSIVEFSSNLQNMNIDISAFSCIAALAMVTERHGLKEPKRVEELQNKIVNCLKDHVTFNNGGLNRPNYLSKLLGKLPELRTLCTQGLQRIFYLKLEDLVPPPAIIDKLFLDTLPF
Chain of Bile acid receptor (Homo sapiens) (Q96RI1 whole entry, looked up, the tested form may be a part): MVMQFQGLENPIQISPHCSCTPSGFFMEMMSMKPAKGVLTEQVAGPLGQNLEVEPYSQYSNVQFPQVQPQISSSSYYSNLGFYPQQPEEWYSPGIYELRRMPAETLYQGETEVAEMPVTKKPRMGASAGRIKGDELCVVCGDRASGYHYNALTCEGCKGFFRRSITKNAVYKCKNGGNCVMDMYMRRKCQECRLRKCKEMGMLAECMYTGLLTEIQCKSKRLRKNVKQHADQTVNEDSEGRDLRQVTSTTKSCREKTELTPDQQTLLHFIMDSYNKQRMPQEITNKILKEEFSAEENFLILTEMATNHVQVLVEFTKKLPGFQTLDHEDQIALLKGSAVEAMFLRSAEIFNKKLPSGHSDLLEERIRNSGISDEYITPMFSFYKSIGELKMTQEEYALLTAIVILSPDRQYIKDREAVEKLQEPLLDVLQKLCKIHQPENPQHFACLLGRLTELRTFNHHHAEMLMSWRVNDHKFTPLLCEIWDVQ

As to `O=S(=O)(c1ccc(Cl)cc1)c1ccc(Cl)cc1`, the result in assay [1], in assay [2], in [4], in assay [5], in [6] and in assay [7] was inactive. For the same compound, the compound was classed as inactive in [8], in assay [9], in [10], in [11] and in [12]. In [3], the AC50 was 27.2 µM (active).

Take `Cc1ccc(N)cc1Cl`: the outcome in assay [1], in [2], in [3], in assay [4], in [5] and in assay [6] was inactive. Further, the outcome in assay [9], in assay [10], in assay [11] and in assay [12] was inactive.

As for `O=C(Nc1ccc2[nH]ccc2c1)c1cc2cc(F)ccc2n1Cc1cccc(F)c1`, the compound was called inactive in assay [1], in [2], in assay [4], in [13], in assay [8] and in [14]. Moreover, the compound was classed as inactive in assay [15], in [16], in assay [17] and in assay [12]. Also, the AC50 in [3] was 11 µM (active); in assay [6], 14.1 µM (active).

In the case of `[O-][Cl+2]([O-])O`, the result in assay [1], in [2], in [3], in assay [4], in assay [6] and in assay [7] was inactive. The outcome in assay [9], in [10], in [15], in assay [11], in [16] and in [17] was inactive. Moreover, the outcome in [12] was inactive.

For `CCN(CC)C(=O)Cl`, the result in assay [1], in [3], in assay [4], in [18], in [6] and in assay [8] was inactive. Further, the compound was classed as inactive in assay [14], in [15], in assay [11], in assay [16] and in assay [12]. Besides, the half-maximal activity concentration (AC50) was 0.104 µM (active) in assay [2] and 15.9 µM (active) in assay [5].
